Results as given in PubChem BioAssay (NCI).
This is part of a sample that, as a whole, favours compounds with a hit. Of some 83,000 tested, about 20% had one in any assay.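 Results are percent growth after 48 hours of single-concentration exposure. 100 means growth as in untreated cells, lower positive values show inhibition; negative values down to -100 show cell death.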 A number with no mark means an inactive call. Active and inactive are the calls of the source. The calls were made as follows: active = growth percent below 10; inactive = the rest.

How the values were obtained:
Test in all cases: NCI-60 one-dose screen, 48 h (100 = growth as untreated, 0 = no growth, -100 = all killed)
Details in all cases: 10 µM unless noted
DU-145 prostate = tested on: DU-145 prostate
K-562 leukemia = tested on: K-562 leukemia
MALME-3M melanoma = tested on: MALME-3M melanoma
MDA-MB-231 breast = tested on: MDA-MB-231 breast
RXF 393 renal = tested on: RXF 393 renal
SF-268 CNS = tested on: SF-268 CNS
SF-295 CNS = tested on: SF-295 CNS
SF-539 CNS = tested on: SF-539 CNS
UACC-257 melanoma = tested on: UACC-257 melanoma
M14 melanoma = tested on: M14 melanoma
HCT-15 colon = tested on: HCT-15 colon
HT29 colon = tested on: HT29 colon
SNB-75 CNS = tested on: SNB-75 CNS
SNB-19 CNS = tested on: SNB-19 CNS
U251 CNS = tested on: U251 CNS
PC-3 prostate = tested on: PC-3 prostate
SK-MEL-5 melanoma = tested on: SK-MEL-5 melanoma
UACC-62 melanoma = tested on: UACC-62 melanoma
LOX IMVI melanoma = tested on: LOX IMVI melanoma
SK-MEL-28 melanoma = tested on: SK-MEL-28 melanoma

Row | Structure (SMILES) | growth (DU-145 prostate) | growth (K-562 leukemia) | growth (MALME-3M melanoma) | growth (MDA-MB-231 breast) | growth (RXF 393 renal) | growth (SF-268 CNS) | growth (SF-295 CNS) | growth (SF-539 CNS) | growth (UACC-257 melanoma) | growth (M14 melanoma) | growth (HCT-15 colon) | growth (HT29 colon) | growth (SNB-75 CNS) | growth (SNB-19 CNS) | growth (U251 CNS) | growth (PC-3 prostate) | growth (SK-MEL-5 melanoma) | growth (UACC-62 melanoma) | growth (LOX IMVI melanoma) | growth (SK-MEL-28 melanoma)
1 | CS(=O)c1cccc(-c2ccc3nc(N)n(-c4ccc(C(F)(F)F)cc4)c(=O)c3c2)c1 (stereo not given) | 103% | 96.2% | 78.6% | 90.5% | 92.5% | 89.1% | 92.1% | 91.7% | 101% | 99.5% | 105% | 99.8% | 114% | 91.7% | 88.9% | 83.5% | 87.8% | 95% | 88.1% | 114%
2 | NC(=O)c1ccc[n+]([C@@H]2O[C@H](COP(=O)([O-])OP(=O)(O)OC[C@H]3O[C@@H](n4cnc5c(N)ncnc54)[C@H](O)[C@@H]3O)[C@@H](O)[C@H]2O)c1 | 105% | 109% | 115% | 98% | 125% | 104% | 108% | 90.3% | 108% | 104% | 97.3% | 106% | 104% | 110% | 99.5% | 114% | 112% | 119% | 92.9% | 103%
3 | Cc1ccc(Nc2ccc(Nc3ccc(C)cc3)c3c2C(=O)c2cccc(O)c2C3=O)cc1 | 114% | 94.3% | 120% | 88.7% | 110% | 104% | 126% | 105% | 105% | 104% | 100% | 117% | 93.8% | 104% | 104% | 78.9% | 95.9% | 87.1% | 91.5% | 118%
4 | Cc1ccc(NS(=O)(=O)c2ccc3c(c2)C(=O)CC(c2ccc(C(=O)C(C)C)cc2)N3)cc1C (stereo not given) | 83.5% | 39.7% | 51.1% | 78.5% | 75.3% | 68% | 37.7% | 71.5% | 43.1% | 73% | 57% | 91.3% | 55.7% | 68.2% | 68% | 46% | -10.4% (active) | 52.8% | 55.6% | 77%
5 | CCCCCCCCCCCC(c1ccccc1)[N+](C)(C)C (stereo not given) | 39.8% | 19% | 5.27% (active) | 21.1% | -61% (active) | 13.2% | 55.1% | 15.8% | 20% | 11.2% | 93.4% | 3.96% (active) | -15.3% (active) | 25.2% | 18.3% | -18.8% (active) | -80.1% (active) | 6.22% (active) | -36.8% (active) | 31.6%
6 | O=C(N/N=C/C=C/c1ccc([N+](=O)[O-])o1)c1cc2ccccc2cc1O | -21.7% (active) | 4.52% (active) | -68% (active) | -15.9% (active) | -63.2% (active) | -20.3% (active) | 14.4% | -83.6% (active) | -56.3% (active) | -100% (active) | -12.3% (active) | -11.7% (active) | 43.4% | -34.4% (active) | -16% (active) | 4.52% (active) | -100% (active) | -64.3% (active) | -79.5% (active) | -66.5% (active)
7 | Cc1cccc(Cc2cnc(NC(=O)/C=C/c3ccco3)s2)c1 | 15.9% | 8.09% (active) | 54.8% | 56.5% | -0.566% (active) | 49.4% | 6.75% (active) | -19.9% (active) | 41.3% | 10.3% | 12.8% | 6.71% (active) | 16.8% | 52.2% | 20.6% | 27.2% | 11.2% | 28.1% | 18.8% | 62.2%
8 | O=c1cc(-c2ccc(Cl)cc2)[nH]c2ccccc12 | 97.4% | 33% | 84.7% | 81.6% | 76.4% | 86.1% | 84.1% | 94.5% | 73.3% | 71.8% | 59.1% | 86.3% | 85.3% | 91.5% | 80% | 75.7% | 59.1% | 67.8% | 71.4% | 78.1%
9 | COC1=CC(=O)C[C@@H](C)[C@]12Oc1c(Cl)c(OC)cc(OC)c1C2=O | 105% | 32.9% | 85.2% | 84.1% | 86.8% | 93.5% | 96.8% | 104% | 84.5% | 66.3% | 76.9% | 104% | 67.8% | 95.7% | 92.1% | 87.5% | 84.3% | 73.3% | 80.8% | 85.7%
10 | COc1cccc(/C=C/C(=O)c2c(C)nc3ccccc3c2/C=C/c2ccc(C)cc2)c1OC | 52.3% | 17.3% | 79.1% | 63.8% | 53.8% | 70.3% | 65.7% | 72.8% | 67.5% | 73.7% | 19% | 29.7% | 42.4% | 70.2% | 55.3% | 43.4% | 66% | 43.6% | 39% | 40.9%
11 | N#CCN1C(=O)C2C3=C(CCCC3)SC2N=C1CN1CCCC1 (stereo not given) | 99.7% | 70.1% | 111% | 94.9% | 88.6% | 118% | 107% | 92.5% | 96.8% | 120% | 74.4% | 110% | 88.3% | 106% | 102% | 48.5% | 98.2% | 83.6% | 97.7% | 120%
12 | O=C(O)CN1C(=O)CCC1=O | 109% | 111% | 104% | 90.7% | 111% | 99.8% | 99.1% | 99% | 104% | 111% | 103% | 90.6% | 95.3% | 108% | 105% | 108% | 103% | 108% | 102% | 107%
13 | CC(C)(C)n1cc(-c2ccnc(NCCCNS(=O)(=O)c3ccccc3)c2)c(-c2ccccc2)n1 | 83.7% | 21.2% | 82.7% | 72% | 62% | 93.1% | 63.2% | 66.4% | 77.9% | 67.1% | 26.5% | 24.7% | 65.1% | 89.4% | 64.3% | 35.6% | 53.2% | 61.8% | 50.9% | 97%
14 | O=S(=O)(O)c1ccc(N/N=C/c2ccccc2Cl)cc1 | 116% | 95.6% | 109% | 118% | 125% | 103% | 108% | 101% | 116% | 99.9% | 97% | 100% | 94.6% | 109% | 99.5% | 99.2% | 103% | 111% | 128% | 111%
15 | CC(C)CC(NC(=O)CN(Cc1ccccc1)S(C)(=O)=O)C(=O)O (stereo not given) | 104% | 78% | 98.8% | 111% | 80.3% | 109% | 96.4% | 90.9% | 103% | 97% | 101% | 97.4% | 80% | 91.6% | 103% | 90.1% | 95% | 89.2% | 100% | 100%
